Source: PubChem
Most compounds without a hit are left out; they make up all but 19% or so of the library.
HepG2 viability = kills HepG2 cells in TGF-b inhibitor counter-screen; HepG2 CAGA-GFP viability, ATP luminescence, 18 h; Potency, µM (doses to about 46.1 µM), inactives show at the top dose activity change, negative = cytotoxicity, actives largely listed as cytotoxic; 410,000 tested, 0.76% active; also: potency is read from the fitted curve at half-maximal effect
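HepG2 CAGA-GFP cells (1000/well, DMEM with 1% FBS) received compound, then TGF-beta at 500 pg/mL final, and were incubated 18 hours at 37 degrees C. Viability was read by CellTiter-Glo luminescence. Media-only wells were set as complete cell-killing and DMSO as no toxicity.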
TGFb SMAD3 inh = TGF-b pathway inhibition; HepG2 CAGA-GFP TGF-b/SMAD3 reporter, GFP fluorescence, 18 h; TGF-beta stimulated, 500 pg/mL final; Potency, µM (titrated, usually from 46.1 µM), inactives show at the highest dose activity, negative = inhibition, actives largely listed as inhibitors; 410,000 tested, 1.2% active; also: potency is read from the fitted curve at half-maximal effect; % is scaled to controls: 0 for no effect and ±100 for the full control effect; nearly all actives have a fitted effect of over 65% in size
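Inhibition of TGF-beta-driven CAGA-GFP reporter expression in HEPG2 cells is measured by cellular GFP fluorescence after 18 h stimulation with 500 pg/mL recombinant TGF-beta in 1% FBS medium at 37 degrees C.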
IL1B secr inh = blocks inflammasome-driven IL-1 beta release | THP-1 LPS/ATP IL-1B secretion, AlphaLISA, 16 h; hits give low values | activity change, % at 57.5 µM | 360,000 tested, 4.7% active | AID 743279; in the data active = activity change below about -50%; inconclusive = mostly about -30% to -49%; also: % is scaled to controls: 0 for no effect and ±100 for the full control effect
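Secreted IL-1B measured by AlphaLISA bead assay after 16 h compound exposure of THP-1 cells; compounds (final up to 57.5 uM) added 1 h before LPS (250 ng/mL) and ATP (1.25 mM) stimulation; lower signal means less secretion.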
DT40 TDP1 CPT = growth inhibition of DT40 Tdp1-/-;hTDP1 cells with camptothecin (screen for TDP1 inhibitors); Potency, µM (titrated, usually from 46.2 µM), inactives show at the highest dose activity change, negative = growth inhibition, hits mostly inhibitors; AID 686979; 420,000 tested, 12% active; chicken DT40 Tdp1-/-;hTDP1 cells + 20 nM CPT, ATP luminescence, 48 h; also: potency is read from the fitted curve at half-maximal effect; % is scaled to controls: 0 for no effect and ±100 for the full control effect; nearly all actives have a fitted effect of over 55% in size
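Chicken DT40 Tdp1-/- cells complemented with human TDP1, 400 cells/well, exposed to compounds plus 20 nM camptothecin for at least 48 h at 37 C; viability read as ATP content by CellTiter-Glo luminescence.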
DT40 TDP1 no CPT = qHTS for Inhibitors of human tyrosyl-DNA phosphodiesterase 1 (TDP1): qHTS in cells in absence of CPT; DT40 Tdp1-/- hTDP1 cells, no CPT, ATP luminescence, 48 h; Potency, µM (highest dose often 46.2 µM), without a hit: top-dose activity change, negative = growth inhibition, most hits filed as inhibitors; 420,000 tested, 15% active; also: potency is read from the fitted curve at half-maximal effect; % is scaled to controls: 0 for no effect and ±100 for the full control effect; nearly all actives have a fitted effect of over 55% in size
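Readout: luminescence from CellTiter-Glo after 30 min in the dark at RT. Cells: DT40 Tdp1-/- with stable hTDP1, 400/well. Exposure: compounds alone, ≥48 hr, 37 °C.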
ASM inhibitor = human S-ASM enzyme inhibition; Potency, µM (series often up to 57.5 µM), for the others: top-dose activity change, negative = inhibition, actives largely listed as inhibitors; 340,000 tested, 0.006% active; placental ASM, HMU-PC fluorogenic substrate, 60 min; also: potency is read from the fitted curve at half-maximal effect
Target sequence (P17405 47-631 limits assumed): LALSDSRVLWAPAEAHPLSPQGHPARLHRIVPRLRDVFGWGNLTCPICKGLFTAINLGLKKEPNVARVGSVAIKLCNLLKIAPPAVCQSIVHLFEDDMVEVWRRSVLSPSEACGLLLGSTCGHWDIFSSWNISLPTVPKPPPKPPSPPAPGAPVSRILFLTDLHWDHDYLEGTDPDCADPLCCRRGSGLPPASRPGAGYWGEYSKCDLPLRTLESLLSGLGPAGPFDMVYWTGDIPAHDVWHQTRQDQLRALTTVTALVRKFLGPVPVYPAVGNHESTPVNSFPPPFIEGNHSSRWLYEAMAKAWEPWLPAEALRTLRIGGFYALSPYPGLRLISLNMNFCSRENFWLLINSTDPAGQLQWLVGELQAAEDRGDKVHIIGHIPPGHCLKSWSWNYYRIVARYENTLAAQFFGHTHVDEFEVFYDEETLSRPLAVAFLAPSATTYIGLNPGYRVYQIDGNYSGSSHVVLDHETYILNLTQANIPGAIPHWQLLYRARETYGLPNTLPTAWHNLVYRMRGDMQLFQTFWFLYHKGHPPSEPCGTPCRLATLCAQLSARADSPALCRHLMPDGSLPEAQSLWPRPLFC
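Human placenta-derived ASM preincubated with compound 10 min at room temperature, then reacted with 9 uM (final) fluorogenic HMU-PC substrate for 60 min at 37 C. Stop solution raises pH to 10; fluorescence read at Ex 386/Em 447 nm.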
Active calls of the source: *; i = inactive; ? = inconclusive; . = not tested or not shown; ! = a repeat was not active. Unless noted, calls follow the shape of the dose curve; as a rule, active = well fitted curve in the direction sought with a large enough effect; inconclusive = small, poorly fitted or top-dose-only effect, or another doubt; inactive = no such curve, though single readings can be large; an effect the other way counts as inactive or inconclusive.

SMILES | HepG2 viability | TGFb SMAD3 inh | IL1B secr inh | DT40 TDP1 CPT | DT40 TDP1 no CPT | ASM inhibitor
CCc1nc(SC)ncc1C(=O)N1CCN(c2cc(C)ccc2C)CC1 | 0.9% | ? | . | -24.6% | 14.6µM* | .
CCOc1ccc(CN(C)C(=O)c2cccc(S(=O)(=O)Nc3ccccc3OC)c2)cc1OC | -15.7% | -7.1% | -28.3 | ? | 14.6µM* | .
Cc1ccn2c(=O)nc(SCC(=O)N3N=C(c4cccs4)CC3c3ccc(F)cc3)nc2c1 (stereo unspecified) | -22.3% | -18.0% | -11.9 | ? | 18.4µM* | -4.1%
COc1cc2nc(N3CCCN(C)CC3)nc(NC3CCN(C)C3)c2cc1OC (stereo unspecified) | -9.2% | ? | . | 12.6µM* | 17.8µM* | .
CCOC(=O)C(Cc1ccccc1)NC(=O)CCc1c(C)nc2nc(C)nn2c1C (stereo unspecified) | -11.2% | 16.5% | ? | ? | 23.1µM*! | -3.6%
O=C(CSc1nc(-c2ccc(F)cc2)cc(C(F)(F)F)n1)NCc1ccccc1 | 2.4% | -17.9% | . | -27.2% | -29.8% | .
COC(=O)c1cccc(NC(=O)Nc2ccc(Cl)c(Cl)c2)c1 | 11.2µM* | ? | -85.1* | 18.4µM* | ? | ?
COc1ccc(Cc2nc3ccc(C(=O)NCCc4ccccc4)cc3o2)cc1 | -56.8% | 2.5% | . | 25.9µM* | ? | .
Cc1ccccc1C(=O)Nc1ccc2nc(N3CCCCC3)cc(C)c2c1 | -24.0% | 10.6% | . | ? | 20.6µM* | .
CCOC(=O)/C(=C\c1ccccc1)C(=O)c1cc(C(C)=O)c(Nc2ccccc2)s1 | 3.16µM* | -9.5% | -101.4* | 8.2µM* | 9.2µM* | -6.7%
O=C1[C@H]2[C@@H](c3ccccc3)N[C@]3(CCCN(Cc4ccccc4)C3=O)[C@H]2C(=O)N1Cc1ccccc1 | -23.4% | -6.6% | -14.5 | -17.0% | ? | .
Cc1nn(Cc2ccccc2)c(C)c1/C=N/NC(=O)CNc1cccc(C(F)(F)F)c1 | -66.7% | ? | -23.4 | -73.3% | ? | ?
C#CCNC(=O)C[C@@H]1C[C@@]2(C(=O)OCC)CCC=C2N(Cc2ccc3c(c2)OCO3)C1=O | . | . | 0.0 | -18.2% | ? | .
CN(C(=O)c1ccc(S(=O)(=O)N(C)C)cc1)c1ccc2ccccc2c1 | 6.2% | -20.9% | -2.5 | 4.2% | ? | -4.6%
Cc1ccc(S(=O)(=O)N(CC(=O)Nc2ccccc2)C(=O)N2CCN(C)CC2)cc1 | -7.0% | -1.8% | -8.3 | 14.8% | 1.3% | 1.5%
COC(=O)C1=C(C)N(CC2CC2)C(=NCc2cc(OC)c(OC)c(OC)c2)N[C@H]1c1ccccc1 | -19.2% | 5.6% | -0.8 | ? | 23.1µM* | 0.2%
CCOC(=O)Cc1cc(C(=O)Nc2ccc(Br)cc2)sc1-c1ccc(C)cc1 | -33.5% | ? | . | ? | 20.6µM* | .
CCCCN1C(=N)N([C@@H](C)CN2CCC[C@H]2CN2C(N)=NC[C@H]2CC(C)C)C[C@H]1Cc1ccccc1 | -9.8% | -1.8% | -54.5* | 16.4µM* | ? | 2.2%
COc1cccc(N2CCN(C(=O)CN3CCSc4ccc(S(=O)(=O)N(C)C)cc43)CC2)c1 | -11.8% | 22.5% | . | . | . | .
COc1cc(NC(=O)[C@@H](NC(=O)c2ccco2)C(C)C)c(OC)cc1NC(=O)c1ccccc1 | 8.1% | 16.1% | 32.0 | -5.9% | ? | -0.7%
CCCSc1nc2sc3c(c2c(=O)[nH]1)CCN(Cc1ccccc1)C3 | -4.7% | 15.2% | 38.3 | ? | 20.6µM* | i
COC(=O)CCCC1=CC2=C(c3ccccc3)C(=O)C(C)(OC(=O)C3CCCC3)C(=O)C2=CN1C1CCCC1 (stereo unspecified) | 3.8% | -0.3% | 25.2 | ? | 16.4µM* | -3.6%
CCOC(=O)c1[nH]c(C)c(C(=O)NCCc2ccccc2)c1C | -33.8% | -17.3% | . | -13.6% | -11.7% | .
COP(=O)(OC)c1nc(-c2cccc3ccccc23)oc1NCc1ccccc1 | -8.0% | -25.5% | -22.5 | 16.4µM* | 18.4µM* | i
CCCCNCc1cc(Br)c(OCc2cccs2)c(OC)c1 | -71.4% | ? | -24.5 | ? | ? | 0.5%
SMILES | HepG2 viability | TGFb SMAD3 inh | IL1B secr inh | DT40 TDP1 CPT | DT40 TDP1 no CPT | ASM inhibitor
COc1ccc(C(=O)NC2CCCN(Cc3ccc(Cl)cc3)C2)c(OC)c1 (stereo unspecified) | -38.7% | ? | -24.5 | 16.4µM* | 11.6µM* | 2.1%
O=C1c2ccccc2C(Nc2cccnc2)N1Cc1ccccc1 (stereo unspecified) | -13.5% | -12.8% | 0.0 | -13.2% | -19.8% | -0.7%
CC(C)C[C@H]1CN=C(N(C)C)N1CC1CCCCCC1 | -32.2% | -22.6% | -13.6 | 13µM* | 20.6µM* | -0.2%
CC(C)c1ccccc1OCC(=O)Nc1nnc(C2CC2)s1 | -13.4% | -3.2% | 6.4 | 13.7% | -14.9% | 6.6%
CCOC(=O)C1CCCN(C(=O)c2csc(-c3ccc4c(c3)CCO4)n2)C1 (stereo unspecified) | -36.7% | 3.8% | 0.6 | ? | ? | -3.2%
CC(C)c1ccc(C(=O)Nc2ccc(CN3CCOCC3)cc2)cc1 | -21.9% | -6.8% | -54.5* | ? | ? | 2.3%
Nc1c(N(Cc2ccccc2)C(=O)COc2ccc([N+](=O)[O-])cc2)c(=O)[nH]c(=O)n1Cc1ccccc1 | -19.1% | 6.6% | 41.9 | 5.8µM* | ? | 0.0%
N#Cc1ccccc1S(=O)(=O)N1CCC(C(=O)Nc2cccc(C(=O)NC3CC3)c2)CC1 | -10.6% | 22.4% | -3.9 | -2.1% | -10.6% | .
CC(C)(C)C(=O)NC(NC(=S)Nc1sc2c(c1C#N)CCCC2)C(Cl)(Cl)Cl (stereo unspecified) | -59.0% | -17.2% | 4.8 | 25.9µM* | ? | -26.6%
Cc1ccc(OCC(=O)O)c(-n2nc3ccccc3n2)c1 | 11.8% | 6.5% | 32.8 | 0.1% | -23.0% | 3.3%
CCOC(=O)C1=C(COC(=O)CCOc2cccc(C)c2)NC(=O)NC1C (stereo unspecified) | -3.1% | -22.9% | 1.2 | ? | ? | 4.3%
CCN(CC(=O)NC1CCS(=O)(=O)C1)S(=O)(=O)c1cc(C)ccc1C (stereo unspecified) | -1.1% | -8.1% | 3.0 | 6.5% | -0.1% | -0.9%
CC1CCCCC1NC(=O)CSc1nnc(C(F)(F)F)n1C (stereo unspecified) | -5.1% | -8.1% | -14.9 | -2.5% | 10.0% | .
CCCCOc1ccc(S(=O)(=O)Nc2cc(OC)ccc2OC)cc1 | -54.1% | ? | -75.2* | ? | 16.4µM* | -7.0%
COc1cccc(C2N(c3ccccc3)CCN2c2ccccc2)c1OC | 0.3% | 34.5% | -6.6 | -5.8% | -21.9% | 2.4%
CCNC(=S)N1CCC(C(=O)c2ccc(Cl)cc2)CC1 | 4.0% | 2.1% | 0.0 | ? | ? | -0.3%
CCN(CC)S(=O)(=O)c1cc(NC(=O)CCCOc2ccc(C(C)=O)cc2)ccc1C | -6.9% | 0.0% | -2.3 | ? | 18.4µM* | -10.1%
Cc1cc(C)c(NC(=O)CSc2nnc(SCC(=O)Nc3c(C)cc(C)cc3C)n2N)c(C)c1 | -15.5% | -12.8% | 1.1 | 14.6µM* | ? | -0.4%
Oc1ccccc1CNCCCN1CCOCC1 | 3.3% | -16.2% | 14.8 | 0.1% | 23.3% | 1.2%
